# In PubChem BioAssay (NCI):
# The panel holds about 79,000 compounds, 15% with a hit somewhere; the sample as a whole holds those more often. Unmarked numbers belong to inactive results. Active and inactive are the calls of the source. Cut-off read from the data, not from the text of the source: active = growth inhibition above about 70%; inactive = the rest.
# Assays:
# [1] = NCI Yeast Anticancer Drug Screen. Data for the rad50 strain (AID 155);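 note: 0% = growth of vehicle-only cultures of the same strain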; details: S. cerevisiae rad50 strain growth inhibition, hits give high values
# How it was run: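 Yeast carrying a defined DNA repair defect were exposed to test compounds, and growth was compared with vehicle-treated controls to give percent inhibition.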
# [2] = NCI Yeast Anticancer Drug Screen. Data for the mec2-1 strain (AID 157); details: S. cerevisiae mec2-1 strain, hits give high values
# How it was run: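 Readout is yeast growth inhibition, normalised to vehicle-treated controls, in the mec2-1 strain exposed to compound.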
# [3] = NCI Yeast Anticancer Drug Screen. Data for the sgs1 mgt1 strain (AID 161);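 note: 0% = growth of cultures given vehicle only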; details: S. cerevisiae sgs1 mgt1 strain, hits give high values
# How it was run: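 Compounds are added to genetically altered yeast, and growth is compared with cultures given vehicle alone to give percent inhibition.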
# [4] = NCI Yeast Anticancer Drug Screen. Data for the cln2 rad14 strain (AID 165);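 note: 0% = growth equal to vehicle treated cultures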; details: S. cerevisiae cln2 rad14 strain, hits give high values
# How it was run: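 Relative to vehicle controls, growth inhibition of compound-treated cln2 rad14 yeast was recorded.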
# [5] = NCI Yeast Anticancer Drug Screen. Data for the bub3 strain (AID 167); details: S. cerevisiae bub3 mutant strain, hits give high values
# How it was run: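 Compounds were applied to a genetically altered yeast strain carrying a cell-cycle control defect. Growth inhibition was scored against vehicle-treated controls.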
# [6] = NCI Yeast Anticancer Drug Screen. Data for the mlh1 rad18 strain (AID 175); details: S. cerevisiae mlh1 rad18 strain growth inhibition, hits give high values
# How it was run: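 Test agents were incubated with a yeast strain of defined genotype (DNA damage repair defect). Inhibition of growth was derived by comparison with vehicle-exposed cultures.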
# [7] = at 5.0 µM (retest, dose inferred, filed as 0.5)
# [8] = at 50.0 µM (retest, dose inferred, filed as 5.0)
Structure (SMILES),"growth inhibition [1, 7]","growth inhibition [1, 8]",growth inhibition ([1]; at 50.0 µM),"growth inhibition [2, 7]","growth inhibition [2, 8]",growth inhibition ([2]; at 50.0 µM),"growth inhibition [3, 7]","growth inhibition [3, 8]",growth inhibition ([3]; at 50.0 µM),"growth inhibition [4, 7]","growth inhibition [4, 8]",growth inhibition ([4]; at 50.0 µM),"growth inhibition [5, 7]","growth inhibition [5, 8]",growth inhibition ([5]; at 50.0 µM),"growth inhibition [6, 7]","growth inhibition [6, 8]",growth inhibition ([6]; at 50.0 µM)
c1cc[c]([Sn]([O]c2cccc3cccnc23)([c]2ccccc2)[c]2ccccc2)cc1,99% (active),21%,89.5% (active),100% (active),10%,92.2% (active),100% (active),30%,89.6% (active),99% (active),11%,85.8% (active),99% (active),63%,90.8% (active),100% (active),14%,93% (active)
CN(NC(=O)CC(=O)NN(C)C(=S)c1ccccc1)C(=S)c1ccccc1,76% (active),84% (active),68.5%,81% (active),87% (active),80% (active),96% (active),87% (active),91.7% (active),60%,69%,73.8% (active),54%,73% (active),76% (active),78% (active),76% (active),84.2% (active)
CCO/C=C1\N=C(C(O)(c2ccc(Cl)cc2)c2ccc(Cl)cc2)OC1=O,-1%,3%,48.7%,1%,16%,16%,-2%,1%,18.8%,1%,-1%,44.5%,13%,8%,43.1%,-1%,10%,34%
O=C1CCCC/C1=C/c1ccc(Cl)cc1,-151%,35%,87.3% (active),-49%,-13%,81.2% (active),-64%,35%,82% (active),-57%,-37%,33%,-64%,27%,73.7% (active),-229%,36%,90.8% (active)
CC(O)c1c2ccccc2cc2ccccc12 (stereo not given),-17%,72% (active),84.4% (active),-7%,58%,39.3%,1%,72% (active),37.6%,-32%,50%,16.8%,-1%,81% (active),50.5%,-13%,85% (active),78.8% (active)
O=C(O)/C(Cl)=C(/Cl)C(=O)Nc1cccc(Cl)c1,45%,98% (active),90.9% (active),50%,100% (active),86.2% (active),42%,100% (active),88.6% (active),32%,99% (active),89.1% (active),63%,99% (active),89.9% (active),50%,99% (active),92.4% (active)
CCCCCCCN1C(=O)c2ccccc2S1(=O)=O,-2%,95% (active),95.1% (active),-12%,76% (active),87.3% (active),12%,94% (active),86.2% (active),-4%,73% (active),43%,14%,89% (active),93.5% (active),39%,96% (active),84.8% (active)
O=C(NC[N+]12CCO[B-]1(c1ccc(Br)cc1)OCC2)c1ccccc1O (stereo not given),10%,48%,65.2%,11%,43%,56.2%,23%,51%,60.2%,-4%,38%,21.3%,26%,63%,61.5%,24%,72% (active),87.9% (active)
NC1C(=O)C2CCCCC2C(=O)C1C(=O)c1ccccc1 (stereo not given),-2%,28%,-0.5%,4%,17%,16.4%,-1%,-6%,23.4%,1%,10%,-55.4%,5%,49%,73.9% (active),3%,24%,48.1%
O=[N+]([O-])c1cc(Cl)cc2c1nc(NCCO)c1ccccc12,76% (active),90% (active),75.1% (active),26%,67%,45.2%,63%,93% (active),79.7% (active),46%,79% (active),65%,20%,85% (active),79.9% (active),86% (active),93% (active),89.5% (active)
